Assay outcomes from PubChem BioAssay.
The list is not random: actives were taken first. Their share in the collection is about 21%.
DT40 TDP1 CPT = DT40-hTDP1 cell growth loss with CPT | chicken DT40 Tdp1-/-;hTDP1 cells + 20 nM CPT, ATP luminescence, 48 h | Potency, µM (series often up to 46.2 µM), for the others: at the top dose activity change, negative = growth inhibition, hits mostly inhibitors | actives 12% (n = 420,000); also: potency is read from the fitted curve at half-maximal effect; % is scaled to controls: 0 for no effect and ±100 for the full control effect; nearly all actives have a fitted effect of over 55% in size
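Cell growth measured by CellTiter-Glo luminescence after a minimum 48 h, 37 C compound exposure with 20 nM CPT in Tdp1-knockout DT40 cells stably expressing hTDP1, seeded 400/well; qHTS titration format.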
DRD3 antagonist = D3 dopamine receptor (human) antagonism. P35462. D3R cells, DiscoveRx beta-arrestin luminescence, antagonist mode; active compounds read low. max response, negative = inhibition, %. actives 2.5% (n = 360,000); in the data active = max response below about -50%; inconclusive = no clear call, values can overlap the other calls; also: % is scaled to controls: 0 for no effect and ±100 for the full control effect
Target sequence (P35462 whole entry, looked up): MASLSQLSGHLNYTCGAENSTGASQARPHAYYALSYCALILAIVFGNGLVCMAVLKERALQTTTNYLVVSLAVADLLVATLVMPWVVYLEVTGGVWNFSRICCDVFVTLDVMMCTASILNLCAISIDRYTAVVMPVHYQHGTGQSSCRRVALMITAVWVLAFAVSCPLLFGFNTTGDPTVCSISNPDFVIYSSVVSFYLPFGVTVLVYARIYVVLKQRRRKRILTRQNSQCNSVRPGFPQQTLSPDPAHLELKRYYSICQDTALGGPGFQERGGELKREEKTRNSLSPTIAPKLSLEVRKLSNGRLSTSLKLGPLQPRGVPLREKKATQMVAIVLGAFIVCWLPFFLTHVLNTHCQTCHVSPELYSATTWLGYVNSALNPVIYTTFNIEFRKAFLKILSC
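Cells expressing the human receptor were seeded at 1500 cells/well, incubated overnight at 37 degrees C in 5% CO2, then exposed to library compounds with dopamine controls for 90 minutes at 37 degrees C before luminescent detection.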
TDP1 cell noCPT = qHTS for Inhibitors of human tyrosyl-DNA phosphodiesterase 1 (TDP1): qHTS in cells in absence of CPT; DT40 Tdp1-/- hTDP1 cells, no CPT, ATP luminescence, 48 h; actives 15% (n = 420,000); Potency, µM (top dose mostly 46.2 µM), for the others: top-dose activity change, negative = growth inhibition, most hits filed as inhibitors; also: potency is read from the fitted curve at half-maximal effect; % is scaled to controls: 0 for no effect and ±100 for the full control effect; nearly all actives have a fitted effect of over 55% in size
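Luminescent ATP content (CellTiter-Glo) served as the growth readout. Knockout chicken DT40 cells expressing human TDP1 were exposed to compounds without camptothecin for a minimum 48 hr at 37 °C.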
DRD3 agonist = D3 dopamine receptor (human) agonism; actives 0.58% (n = 410,000); max activation, %; P35462; D3R DiscoveRx beta-arrestin cells, luminescence, 90 min; in the data active = max activation above about 30%; also: 0% is about no effect
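Agonist-mode cell screen: cells plated at 1500/well and incubated overnight at 37 °C, then exposed to library compounds for 90 min at 37 °C. Detection reagent was added for 30–60 min at room temperature, and luminescence was read.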
ClpP mod = qHTS Assay for Activators of ClpP | actives 1.9% (n = 340,000) | purified B. subtilis ClpP, FRET peptide cleavage, 20 min | Potency, µM (highest dose often 57.5 µM), without a hit: top-dose activity change, negative = active | ATP-dependent Clp protease proteolytic subunit (Bacillus subtilis (strain 168)), P80244 | AID 651965, 2013; active = well fitted falling curve with a large enough effect; inconclusive = small, poorly fitted or top-dose-only effect; inactive = no such curve, though single readings can be large or run the other way; also: potency is read from the fitted curve at half-maximal effect; the source files actives as falling curves though it sought activators and does not explain the sign; nearly all actives have a fitted effect of over 65% in size
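Buffer: 100 mM Tris/HCl pH8, 100 mM KCl, 0.05% low protease BSA, 2.5% glycerol, 0.01% Tween-20. ClpP 10 microg/mL final; 20 min RT; delta FRET normalized to ADEP and DMSO controls.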
IL-1B inflam inh = inhibitors of inflammasome signaling (IL-1 beta secretion); THP-1 LPS/ATP IL-1B secretion, AlphaLISA, 16 h; active compounds read low; activity change, % at 57.5 µM; actives 4.7% (n = 360,000); AID 743279; in the data active = activity change below about -50%; inconclusive = mostly about -30% to -49%; also: % is scaled to controls: 0 for no effect and ±100 for the full control effect
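THP-1 cells pretreated 1 hr with compounds (up to 57.5 uM final), then stimulated with LPS (250 ng/mL final) plus ATP (1.25 mM final); secreted IL-1B measured by AlphaLISA after 16 hr, decreased signal indicating inhibition.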
Numbers without * were called inactive; ? = inconclusive; . = no result given. Unless noted, calls follow the shape of the dose curve; as a rule, active = well fitted inhibition curve with a large enough effect; inconclusive = small, poorly fitted or top-dose-only effect; inactive = flat fitted curve, though single readings scatter.

SMILES | DT40 TDP1 CPT | DRD3 antagonist | TDP1 cell noCPT | DRD3 agonist | ClpP mod | IL-1B inflam inh
COc1ccc(CCNc2nc(-c3ccc(OC)c(OC)c3)cc(C(F)(F)F)n2)cc1OC | 18µM* | . | ? | 38* | ? | .
CN(C)c1ccc(/C=C/c2cccc3cc4ccccc4nc23)cc1 | 0.1µM* | . | 0.13µM* | . | 56% | .
COc1ccc(CCNc2nc(C)cc(=O)[nH]2)cc1OC | -1% | -22 | 8% | 15 | -1% | 27
CCCCn1c(N)c(N(CC(C)C)C(=O)C2=COCCO2)c(=O)[nH]c1=O | 5% | -4 | 3% | 1 | -8% | 12
COc1ccccc1NC(=O)c1sc2nc(C)c(C(=O)Nc3ccc(C)cc3C)c(-c3ccc(C)o3)c2c1N | ? | . | ? | 0 | -4% | .
COc1ccc(Nc2ncc(C(=O)Nc3cc(Cl)c(OC)cc3OC)c3ccccc23)cc1 | ? | . | ? | -4 | ? | .
CS(=O)(=O)c1ccc(C(=O)Nc2nc(-c3ccco3)c(-c3ccco3)s2)cc1 | ? | -26 | 21µM* | -8 | -6% | ?
CCN1C(=NCc2cccc(C(F)(F)F)c2)N[C@@H](c2cccc(C(F)(F)F)c2)C(C(=O)OC)=C1C | 4.5µM* | . | 5µM* | . | 2% | .
Cc1c(C(=O)NCC(C)(C)N2CCOCC2)cnn1-c1nccc(-c2cccs2)n1 | 21% | . | 6% | . | . | .
CN(CCCC(=O)NCc1ccc2c(c1)OCO2)S(=O)(=O)c1ccc([N+](=O)[O-])cc1 | ? | -9 | 23µM* | -7 | 0% | -3
N#C/C(=C(/O)c1cccc(F)c1)c1nc2ccccc2s1 | 21µM* | 16 | 12µM* | 6 | -4% | -59*
COC(=O)c1c(C)[nH]c(C(=O)C(C)OC(=O)c2c(C)noc2C)c1C (centres undefined) | ? | 23 | ? | 1 | 2% | 11
CCOc1ccccc1NC(=O)CN(CCc1ccccc1)S(=O)(=O)c1ccc(C)cc1 | ? | . | 16µM* | -12 | -4% | .
COc1ccc(C(C(=O)NC(C)(C)C)N(C(=O)CCC(=O)Nc2ccccn2)C2CCCCC2)cc1 (centres undefined) | ? | 4 | -29% | 1 | . | -7
Cc1cc(C)c(S(=O)(=O)N2CCCCC2CCNC(=O)C(=O)NCc2ccco2)c(C)c1 (centres undefined) | ? | 8 | 16µM* | -1 | 14µM* | ?
COc1ccc(C2c3c(ncn(CCCO)c3=N)Oc3ccc4ccccc4c32)cc1OC (centres undefined) | 15µM* | ? | 18µM* | -3 | . | -100*
O=C(COc1ccc(Cl)cc1)OCc1cc(=O)n2nc(C3CCCCC3)sc2n1 | -3% | . | -23% | 3 | ? | .
CCN(CC)C(=O)c1cc(-c2ccc(Cl)cc2)on1 | -19% | . | -7% | -1 | -3% | .
CN(C)c1oc(/C=C/c2ccc(F)cc2)nc1C#N | -22% | . | -18% | 6 | 4% | .
CCc1ccc(NC(=O)NCC2CCN(Cc3cccc(Cl)c3)CC2)cc1 | ? | -52* | 13µM* | -4 | -5% | -17
Cc1nnc(NC(=O)C2CCN(S(=O)(=O)c3ccc(Cl)cc3)CC2)s1 | 2% | -1 | -1% | -2 | . | 7
CC[C@]12c3[nH]c4ccc(Cl)cc4c3CCN1C(=O)[C@@H](CC(=O)NCCCN(C)C)C[C@@H]2C(=O)N1CCN(C(=O)c2ccco2)CC1 | 10% | 12 | -8% | -4 | -3% | 24
CC1CCn2c(nc3cc(C(=O)NCc4ccc(F)cc4)ccc32)C1 (centres undefined) | -24% | . | ? | -10 | -2% | .
Brc1cccc[n+]1Cc1ccccc1C[n+]1ccccc1Br | ? | . | -25% | . | -5% | .
O=C(NCCCN1CCOCC1)c1ccc(CSc2ccc(Cl)cc2)cc1 | 26µM* | 9 | 21µM* | -14 | 1% | -62*
CC(C)(C)OC(=O)N1CCC(c2c(C(=O)N3CCN(c4ccccc4)CC3)cnn2-c2ccccc2)CC1 | ? | . | 16µM* | 3 | -1% | .
